In PubChem BioAssay AID1030 (National Center for Advancing Translational Sciences (NCATS), 2008):
Among all 220,000 compounds or so, about 16,000 (7.3%) were called active. Another 25% or so got no clear call; they are omitted. Calls come from the whole dose curve; as a rule, active = well fitted inhibition curve with a large enough effect (not every such curve was filed as active); inconclusive = small, poorly fitted or top-dose-only effect, or another doubt; inactive = no such curve, though single readings can be large or run the other way. The entries come from a sample that favours actives as a whole.

The compounds below were run against Aldehyde dehydrogenase 1A1 (Homo sapiens) (UniProt P00352) (assay: qHTS Assay for Inhibitors of Aldehyde Dehydrogenase 1 (ALDH1A1)). Details: Purified ALDH1A1, NADH fluorescence, propionaldehyde substrate; series mostly up to 75.3 µM; activity, negative = inhibition: at the top concentration.
Potency is the fitted concentration of half-maximal effect.
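Throughout, for activity, negative = inhibition: plate controls were no enzyme wells and a reference inhibitor.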

Chain of Aldehyde dehydrogenase 1A1 (Homo sapiens) (P00352 whole entry, looked up): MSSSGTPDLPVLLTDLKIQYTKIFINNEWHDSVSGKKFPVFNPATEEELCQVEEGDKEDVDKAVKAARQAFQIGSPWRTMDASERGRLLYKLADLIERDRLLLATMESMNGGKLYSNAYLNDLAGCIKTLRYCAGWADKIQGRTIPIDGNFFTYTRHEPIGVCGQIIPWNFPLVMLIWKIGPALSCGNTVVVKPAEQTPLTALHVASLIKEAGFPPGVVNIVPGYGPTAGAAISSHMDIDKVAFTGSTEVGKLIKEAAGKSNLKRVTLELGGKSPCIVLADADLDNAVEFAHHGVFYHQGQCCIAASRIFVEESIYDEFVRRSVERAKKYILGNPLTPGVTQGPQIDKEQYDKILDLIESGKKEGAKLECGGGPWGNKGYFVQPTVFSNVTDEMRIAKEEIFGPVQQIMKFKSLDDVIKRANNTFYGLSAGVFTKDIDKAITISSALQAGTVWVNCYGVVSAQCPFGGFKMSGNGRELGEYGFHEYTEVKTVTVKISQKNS

Row | SMILES | Potency | activity, negative = inhibition
1 | Cc1cc(Cl)ccc1NC(=S)NCCCN1CCCC1=O | – | 6.05% (inactive)
2 | O=C(C1=C[C@H](c2coc3ccccc3c2=O)C[C@H](OCc2ccc(CO)cc2)O1)N1CCN(Cc2ccccc2)CC1 | – | -12.4% (inactive)
3 | Cc1ccc(Cl)cc1NC(=O)c1ccccn1 | – | 3.34% (inactive)
4 | CCCCN1CCNC1=S | – | 5.33% (inactive)
5 | NC(=O)C1(N2CCCCC2)CCN(C(=O)c2ccc(C#Cc3ccccc3)o2)CC1 | – | -13.8% (inactive)
6 | Cc1cc2oc(=O)cc(-c3ccccc3)c2c(C)c1/C=C/c1ccc(F)cc1 | – | 1.81% (inactive)
7 | COc1cc(OC)c(-n2c(C)cc(C=O)c2C)cc1Cl | 7.08 µM (active) | –
8 | Cc1nc(S(=O)(=O)c2ccc(Br)cc2)nc2c1CCC2 | – | -3.44% (inactive)
9 | Cc1nnc(SCCCCSc2nnc(C)c(=O)[nH]2)[nH]c1=O | – | -9.54% (inactive)
10 | C=CCn1c(Oc2ccc(C(=O)OC)cc2)nc2c1c(=O)n(C)c(=O)n2C | – | 7.05% (inactive)
11 | COCCCNC(=O)/C=C/c1ccc(OCc2c(F)cccc2Cl)cc1 | – | -5.86% (inactive)
12 | CSc1ncccc1C(=O)Nc1nc2ccc(F)cc2s1 | – | -6.44% (inactive)
13 | O=C(CN(CC1CCCO1)C(=O)CNS(=O)(=O)c1ccc(F)cc1)NCc1ccco1 (centres undefined) | – | 4.66% (inactive)
14 | CCOC(=O)c1cc(C)nc(S(C)(=O)=O)c1C#N | – | 1.72% (inactive)
15 | CC1CCC(N2CC(=O)N(Cc3ccc4c(c3)OCO4)C(c3ccc(F)cc3)C2=O)CC1 (centres undefined) | – | -13% (inactive)
16 | Cc1cc(C)c2nc(-c3cccnc3)cc(C(=O)Nc3ccc(S(=O)(=O)Nc4onc(C)c4C)cc3)c2c1 | – | 23.6% (inactive)
17 | O=c1[nH]c(CN2CCOCC2)nc2cc(Cl)ccc12 | – | 5.97% (inactive)
18 | COc1ccc(C(C)=O)cc1COC(=O)Cn1cnc2ccccc2c1=O | 20 µM (active) | –
19 | NS(=O)(=O)c1ccc(NC(=O)COC(=O)c2ccc(Cl)nc2)cc1 | – | 13.1% (inactive)
20 | Cc1nn(-c2ccccc2)c(=O)c2noc(C)c12 | – | -1.15% (inactive)
21 | Cc1ccc(S(=O)(=O)Cc2cc(-c3ccc(Cl)cc3)no2)cc1 | – | -5.52% (inactive)
22 | COCCNc1nc2nonc2nc1N(C)Cc1ccc(C)cc1 | – | -9.02% (inactive)
23 | COc1ccc(C(=O)Nc2ccccc2C(=O)N/N=C/c2ccc(O)c(OC)c2)cc1 | – | 3.47% (inactive)
24 | O=C(CNS(=O)(=O)c1ccc(Br)s1)N1CCN(C(=O)c2ccco2)CC1 | 39.8 µM (active) | –
25 | S=c1[nH]nc(Nc2ccccc2)s1 | 6.31 µM (active) | –

Row | SMILES | Potency | activity, negative = inhibition
26 | CN(Cc1nc2ccc(F)cc2[nH]1)Cc1nc(CC2CC2)no1 | – | -1.51% (inactive)
27 | Cc1csc(/N=C/N(C)C)c1C#N | – | -6.21% (inactive)
28 | CCOC(=O)c1ccccc1NC(=S)N1CCC(C(N)=O)CC1 | – | -8.79% (inactive)
29 | CCC(=O)Nc1ccc(Nc2nc(Cl)nc(Nc3ccc(NC(=O)CC)cc3)n2)cc1 | – | 8.66% (inactive)
30 | O=C(NC(=O)N1CCOCC1)c1ccccc1 | – | -6.7% (inactive)
31 | Cn1c(=O)cc(OCC(=O)N2CCN(c3ccccc3F)CC2)c2ccccc21 | – | -15.9% (inactive)
32 | Cc1ccc(SCC(=O)c2sc(-c3ccccc3)nc2C)cc1 | – | -4.02% (inactive)
33 | c1ccc(C(c2ccccc2)N2CCN(Cc3nnnn3C3CCCCC3)CC2)cc1 | 7.94 µM (active) | –
34 | O=c1[nH]n2c(=O)c3c([nH]c2c1N=Nc1ccccc1)CCC3 | – | -7.15% (inactive)
35 | CC1=NN(C(=O)c2ccc(Br)cc2)C(O)(c2ccccc2)C1 (centres undefined) | – | -5.04% (inactive)
36 | CSc1nsc(SC)c1NC(=O)OC1CCCCC1 | 20 µM (active) | –
37 | CC1CCCCC1NC(=O)CO/N=C/c1ccc(OC(F)F)cc1 (centres undefined) | – | 1.1% (inactive)
38 | OCCNCc1cccc(OCc2ccccc2Cl)c1 | – | 6.58% (inactive)
39 | CCC(C)NC(=O)/C=C/c1ccc(S(=O)(=O)NCc2ccco2)cc1 (centres undefined) | 17.8 µM (active) | –
40 | C/C(=N\NC(=S)NC1CCCCC1)c1ccc(C)o1 | 12.6 µM (active) | –
41 | COCC(C)NC(=O)CSc1nc2nn(-c3ccccc3)c(=O)c-2c2n1CCCCC2 (centres undefined) | – | -4.5% (inactive)
42 | COC(=O)c1c(C(=O)OC)c(-c2cccc(C)c2)n2c1CS(=O)C2 (centres undefined) | – | -6.5% (inactive)
43 | CCOC(=O)c1ccc(NC(=S)N2CCCC2)cc1 | – | -15.1% (inactive)
44 | O=C(Nc1cccc(CCc2ccccn2)c1)c1ccc(Cl)cc1 | – | -0.24% (inactive)
45 | CCCn1c(SCC(=O)Nc2ccc(C)c(S(=O)(=O)N3CCOCC3)c2)n[nH]c1=O | – | -6.54% (inactive)
46 | O=[N+]([O-])c1ccc(N2CCSCC2)cc1O | – | -9.62% (inactive)
47 | O=C(CSc1nc(-c2ccco2)cc(C(F)(F)F)n1)NCc1cccs1 | – | -0.0855% (inactive)
48 | Nc1ccc(SCCN2C(=O)c3ccccc3C2=O)cc1 | – | 1.44% (inactive)
49 | Cc1ccc(NS(=O)(=O)c2cccs2)cc1S(=O)(=O)N1CCCCCC1 | – | -8.54% (inactive)
50 | CCCCC/C=C\C/C=C\C/C=C\CCCCC(=O)NCC(=O)O | – | 1.71% (inactive)

Row | SMILES | Potency | activity, negative = inhibition
51 | Cc1ccc(S(=O)(=O)N(C)CC(=O)NC2CCCC2)cc1 | – | -2.42% (inactive)
52 | Cc1cccc(NC(=S)NCCc2ccc(F)cc2)c1C | – | -1.95% (inactive)
53 | CCOc1ccc(N2CC(C(=O)NCCN3C(=O)S/C(=C\c4cccnc4)C3=O)CC2=O)cc1 (centres undefined) | – | -7.75% (inactive)
54 | O=C1N/C(=C/c2cccn2-c2ccccc2)C(=O)N1c1cccc(Cl)c1 | – | -0.252% (inactive)
55 | COc1ccc(C(=O)COC(=O)c2ccc3ccccc3n2)cc1 | 17.8 µM (active) | –
56 | CCOc1ccc(Nc2nc(Cc3nnc(SCC(=O)NC4CCCC4)n3C)cs2)cc1 | – | -1.4% (inactive)
57 | CCOc1ccc(-n2c(N)c(C(=O)NCC3CCCO3)sc2=S)cc1 (centres undefined) | 15.8 µM (active) | –
58 | O=C(O)c1ccc(/C=N/NC(=S)NCc2ccccc2)cc1 | – | 1.46% (inactive)
59 | CN1CCC(=NNC(=O)CN(c2cccc(Cl)c2)S(C)(=O)=O)CC1 | – | 10.8% (inactive)
60 | CN(C)C(=O)N1CCNCC1 | – | 12.2% (inactive)
61 | O=C(/C=C/c1ccc(OCc2c(F)cccc2Cl)cc1)N1CCOCC1 | – | -4.08% (inactive)
62 | Cc1cc(C)cc(N)c1 | 25.1 µM (active) | –
63 | Cc1cc(C(=O)OCC(=O)c2c(N)n(C)c(=O)n(C)c2=O)c(C)o1 | – | -5.4% (inactive)
64 | O=C(/C=C/c1ccccc1)c1ccoc1 | – | 2.74% (inactive)
65 | COc1ccc(N2C(=O)C(O)C2c2ccc(C)cc2)cc1 (centres undefined) | – | -1.47% (inactive)
66 | CCOC(=O)N1CCN(C(=O)CN(c2ccc(C)c(C)c2)S(=O)(=O)c2ccccc2)CC1 | – | 1.51% (inactive)
67 | O=C(Cc1cc(=O)[nH][nH]1)N/N=C/c1ccccc1[N+](=O)[O-] | – | 6.17% (inactive)
68 | COc1cc(C(=O)OCc2ccc([N+](=O)[O-])cc2)cc(OC)c1OC | – | 7.71% (inactive)
69 | O=C(c1ccc(F)cc1)N1CCCC(c2nc(-c3cccs3)no2)C1 (centres undefined) | – | -8.32% (inactive)
70 | Oc1c(C=Nc2cccc3nsnc23)ccc2ccccc12 | 2.82 µM (active) | –
71 | COc1ccc(-c2nc(N)sc2C2(O)C(=O)Nc3c(Br)cc(F)cc32)cc1OC (centres undefined) | 11.2 µM (active) | –
72 | Cc1cc(C)n(-c2nc(SCC(=O)N3CCCC3)c3c4c(sc3n2)CCCC4)n1 | 14.1 µM (active) | –
73 | O=C(c1ccc(CN2CCOCC2)cc1)N1CCN(c2ccccc2F)CC1 | – | 10.2% (inactive)
74 | CN(CCc1cn[nH]c1)C(=O)CC1C(=O)NCCN1Cc1cccc(Oc2ccccc2)c1 (centres undefined) | – | -9.91% (inactive)
